# Only a selection was taken, and hits are over-represented in it overall.
# CBX7 inh = inhibitors of human CBX7 binding to H3K27me3 peptide. O95931. AlphaScreen His6-CBX7 / biotin-H3K27me3 peptide binding; stronger effect = lower value. normalised signal (fraction of DMSO) (concentration not given with the values). hit rate 1.1% among 66,000; in the data active = normalised signal below about 0.5
# Target sequence (O95931 whole entry, looked up): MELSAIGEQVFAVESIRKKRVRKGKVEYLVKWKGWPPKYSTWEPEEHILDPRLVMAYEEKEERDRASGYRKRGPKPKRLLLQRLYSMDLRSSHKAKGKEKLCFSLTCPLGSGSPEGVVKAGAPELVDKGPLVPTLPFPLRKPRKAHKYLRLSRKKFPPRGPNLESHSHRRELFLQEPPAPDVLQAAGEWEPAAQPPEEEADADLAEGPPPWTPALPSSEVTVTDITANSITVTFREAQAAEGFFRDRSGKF
# * = called active by the depositor.
SMILES,CBX7 inh
CCCCN(CC)S(=O)(=O)c1ccc(C(=O)Nc2nnc(C3CC3)o2)cc1,0.037*
O=c1[nH]cnc2c1c(-c1ccccc1)c(-c1ccccc1)n2CCc1ccc(F)cc1,0.79
O=C(O)c1ccccc1OCC(O)Cn1cnc2ccccc21 (stereo unspecified),1
O=C(C1CCC(Cn2c(=O)[nH]c3ccsc3c2=O)CC1)N1CCN(c2ccc(F)cc2)CC1 (stereo unspecified),1
CCOc1ccccc1NC(=O)CSc1nccn1-c1cccc(C)c1,0.76
O=C(CCc1ccccc1)NC(c1cccs1)c1cc(Cl)c2cccnc2c1O (stereo unspecified),0.45*
COc1ccc2[nH]cc(CCNC(=O)NC3CCCCC3)c2c1,1
COc1ccc(-c2noc(COc3ccc(C)c(C)c3)n2)cc1,1.4
CCCCN1C(=O)C(O)(CC(=O)c2ccc(C(C)C)cc2)c2cc(Br)ccc21 (stereo unspecified),0.66
Cc1ccc(Nc2c(-c3ccc(N4CCOCC4)cc3)nc3ccccn23)cc1,1.1
Cc1cc2ncn(CC(O)COCc3ccccc3)c2cc1C (stereo unspecified),0.051*
Cc1ccc(-n2cc(-c3ccc4c(c3)OCO4)nc2SCC(=O)Nc2ccc3c(c2)OCO3)cc1,0.85
Cc1cc(C)c(C#N)c(Nc2cccc(C(F)(F)F)c2)n1,1.1
Cc1cccc(N2CCN(c3ccc4nnc(CCC(=O)Nc5ccc(C)c(C)c5)n4n3)CC2C)c1 (stereo unspecified),0.95
COc1ccc(CNC(=O)CN=C2NS(=O)(=O)C(c3ccc(C)cc3)=C2C)cc1,1
Cc1ccn2c(Nc3ccccc3C)c(-c3ccc(Cl)cc3)nc2c1,0.85
CC(O)Cc1nsc(NC(=O)c2cccc(F)c2)n1 (stereo unspecified),1
CCC(C(=O)Nc1ccccc1F)n1c(SCc2cc(C)ccc2C)nc2ccncc21 (stereo unspecified),0.96
COc1ccc(Cl)cc1NC(=O)c1c(NCc2sccc2C)sc2c1CCC2,0.97
Oc1ccccc1-c1nc(-c2ccccc2)c(-c2ccc(F)cc2)[nH]1,0.58
COc1ccc(-c2noc(C(c3ccccc3)c3ccccc3)n2)cc1,1.1
Cc1ccc(-c2nc(-c3c[nH]c4ccccc34)[nH]c2-c2ccc(C)cc2)cc1,0.37*
Cc1cc(NC(=O)CSc2nnc(CNC(=O)COc3ccc(Cl)cc3)o2)no1,0.21*
COc1ccc(Oc2cc([N+](=O)[O-])cc3c2C(=O)Nc2cc(Cl)ccc2O3)cc1,0.42*
COc1ccc(C2NC(C(=O)O)Cc3[nH]cnc32)cc1CSc1nc2ccccc2[nH]1 (stereo unspecified),0.5*
SMILES,CBX7 inh
Cc1ccccc1OCc1nc(C#N)c(N2CCCCCC2)o1,0.47*
COc1cc2c(cc1OC)C(C(=O)NCCN1CCOCC1)C(c1ccccc1F)N(C)C2=O (stereo unspecified),1.1
Cc1ccc(-c2noc(CN3CCC(C)CC3)n2)cc1,1.1
CCOC(=O)c1oc2ccccc2c1NC(=O)c1ccc(S(=O)(=O)N(C)C2CCCCC2)cc1,1.1
CCCCOc1cccc(-c2nc3c(C(=O)OC)c[nH]n3c2NC2CCCC2)c1,0.2*
Cc1cccc(-c2noc(CN(C(=O)c3ccc(C(C)(C)C)cc3)C(C)C)n2)c1,0.91
Cc1c2c(nc3c(C(=O)NCc4ccccc4Cl)cnn13)CCCC2,1
c1cncc(-c2nc3ccccn3c2Nc2ccc3c(c2)OCCO3)c1,0.9
COC(=O)c1c[nH]n2c(NC3CCCCCC3)c(-c3cccc(OC)c3)nc12,0.5*
Cc1cc(N2CCN(C)CC2)nc2ccc(NC(=O)CCC(=O)NC3CCCCCC3)cc12,1
Cc1nc2c(-c3ccccc3)c(C)nn2c(C)c1CCC(=O)Nc1ccc(Br)cc1,1.2
CCOc1ccc(NC(=O)N(CCN2CCOCC2)Cc2ccc3c(c2)CCCN3CC)cc1,0.78
COc1ccc(CN2C(=O)c3ccccc3C2C(=O)NCCCN2C(C)CCCC2C)cc1 (stereo unspecified),1.1
COc1ccccc1-n1cnc2cc(NCc3ccc(Cl)cc3)ccc21,0.71
COc1ccc(CCNc2oc(COc3ccc(Cl)cc3)nc2C#N)cc1OC,0.95
Cc1cccc2nc(-c3ccsc3)c(Nc3ccc(C(C)C)cc3)n12,0.81
CCOC(=O)c1cc(-c2ccccc2)n(CCC(=O)Nc2cccnc2)c1C,0.94
CCOC(=O)c1ccc(NC2c3ncccc3C(=O)N2Cc2ccc(F)cc2)cc1 (stereo unspecified),0.45*
Clc1ccc(Nc2nc(NCCCN3CCOCC3)ns2)cc1,1
Cc1ccc(Cl)cc1NC(=O)C1CCN(c2nnc(-n3cccc3)s2)CC1,0.87
CCOC(=O)c1cnc2c(Cl)cccc2c1Nc1cccc(Cl)c1,0.96
COc1cc2c(cc1OC)C(c1c(F)cccc1F)NCC2 (stereo unspecified),1
Cc1cn(-c2nc(-c3ccccc3)oc2-c2ccccc2)c(=O)nc1N1CCCCC1,0.91
OC1CCCCc2c1[nH]c1ccc(C3CCCCC3)cc21 (stereo unspecified),0.72
COc1ccc(-n2nc(C(=O)N3CCN(c4ccccc4)CC3)c3ccccc3c2=O)cc1,0.93
SMILES,CBX7 inh
CCCC1=Nc2cc(C(=O)NCc3ccc(C)cc3)ccc2Sc2ccccc21,0.86
CCOc1ccc(C(=O)Nc2c3c(nn2-c2ccc(F)cc2)CSC3)cc1,1.1
O=C(Nc1ccc2oc(-c3ccncc3)nc2c1)c1ccc(-c2ccc(F)cc2)o1,0.41*
CC(C)(C)n1cnc2cc(NCc3ccc(Br)cc3)ccc21,0.78
Cc1cc(OCC(O)CN2CCC(C)CC2)ccc1Cl (stereo unspecified),1.1
CC(=O)Nc1ccc(S(=O)(=O)Nc2cccc3cccnc23)cc1,0.045*

# Screening results deposited in PubChem by Bradner/Qi Labs at DFCI.
